In PubChem BioAssay AID1345085 (National Center for Advancing Translational Sciences (NCATS), 2018):
Inconclusive results are not listed. The source made the active and inactive calls. The call rests on the fitted dose curve; in most records, active means well fitted cell-killing curve with a large enough effect; inconclusive means small, poorly fitted or top-dose-only effect, or effect the other way; inactive means no such curve, though single readings can be large or run the other way.

tested on: HeLa; experiment: Confirmatory qHTS for gynecologic anti-cancer compounds from libraries of approved drugs and bioactive compounds; conditions: gynecologic cancer cell panel viability, ATPlite luminescence, 48 h; series mostly up to 57.6 µM; activity change, negative = viability loss: at the top concentration; further: nearly all actives have a fitted effect of over 55% in size
How it was run: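 Cells (1,000/well) plated 16 h, then exposed 48 h at 37 °C to 11 concentrations (1:3) from 57.5 uM to 0.977 nM. Viability by ATPlite luminescence after 15 min; IC50 derived, with HEK 293T used for selectivity index.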
On the % scale 0 is the no-effect control and ±100 the full control effect; potency means the concentration at half of the fitted maximal effect.

Q: For `NCCOc1cc(C(=O)Nc2cc(OCCN)c3ccccc3n2)nc(C(=O)Nc2cc(OCCN)c3ccccc3n2)c1`, which Potency is on record?
A: 19.3 µM (active)

Q: `Cn1cnc2c(F)c(Nc3ccc(Br)cc3F)c(C(=O)NOCCO)cc21` was tested. Which “activity change, negative = viability loss” value did it give?
A: -17.7% (inactive)

Q: Which Potency does the source give for `Cc1cnc(Nc2cccc(CN3CCOCC3)c2)nc1Nc1cccc(S(=O)(=O)NC(C)(C)C)c1` here?
A: 1.72 µM (active)

Q: Which Potency does the source give for `Cn1cc(-c2[nH]c3cc(NC(=O)[C@H](N)C4CCCCC4)cc4c3c2C=NNC4=O)cn1` here?
A: 1.72 µM (active)

Q: `Cc1cnc(Nc2ccc(F)cc2Cl)nc1-c1c[nH]c(C(=O)NC(CO)c2cccc(Cl)c2)c1` (configuration not stated) was tested. Which Potency did it give?
A: 9.68 µM (active)

Q: For `CNc1nc(Nc2ccc(C(=O)N3CCOCC3)cc2OC)ncc1Cl`, which Potency is on record?
A: 6.85 µM (active)

Q: How did the Potency turn out when `CCC1=CC2CN(C1)Cc1c([nH]c3ccccc13)[C@@](C(=O)OC)(c1cc3c(cc1OC)N(C)[C@H]1[C@@](O)(C(=O)OC)[C@H](OC(C)=O)[C@]4(CC)C=CCN5CC[C@]31[C@@H]54)C2` (some centres not stated) was run?
A: 0.0943 µM (active)

Q: Which Potency does the source give for `Nc1ccc(-c2ccc3ncc4ccc(=O)n(-c5cccc(C(F)(F)F)c5)c4c3c2)cn1` here?
A: 0.385 µM (active)

Q: `COCCOc1nc(-c2ccc(Cl)c(Cl)c2)n(-c2ccc(NC(=O)CCl)cc2)n1` was tested. Which Potency did it give?
A: 24.3 µM (active)

Q: How did the “activity change, negative = viability loss” value turn out when `CCCc1nn(C)c2c(=O)[nH]c(-c3cc(S(=O)(=O)N4CCN(C)CC4)ccc3OCC)nc12` was run?
A: 47.6% (inactive)

Q: With `O=C(O)C1(Cc2cccc(Nc3nccs3)n2)CCC(Oc2cccc(Cl)c2F)CC1` (configuration not stated) as the molecule, how does the Potency read?
A: 1.22 µM (active)

Q: For `COc1ccc(CCC(=O)c2c(O)cc(O[C@@H]3O[C@H](CO)[C@@H](O)[C@H](O)[C@H]3O[C@@H]3O[C@@H](C)[C@H](O)[C@@H](O)[C@H]3O)cc2O)cc1O`, which “activity change, negative = viability loss” value is on record?
A: 3.93% (inactive)
